The source of these data is PubChem BioAssay (NCATS).

Experiment [1] has as its target Metallo-beta-lactamase type 2 (Klebsiella pneumoniae) (UniProt C7C422). Nature of the experiment: qHTS to identify inhibitors of the New Delhi Metallo-beta-lactamase (NDM): assay validation screen against the NCATS LOPAC Collection (AID 1794843). Further: potency means the concentration at half of the fitted maximal effect. In outline: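 Absorbance at 485 nm from nitrocefin turnover (50 uM solution added), read at plateau, gives the read-out. Compounds in DMSO were incubated first with 2 nM final NDM-1 in pH 7.0 HEPES buffer containing 1 uM ZnSO4 and 0.01% Tween20.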
For orientation: In qHTS, concentration-response curves come from the screen itself.

Experiment [2] has as its target Glutathione peroxidase 1 (Homo sapiens) (UniProt P07203). Nature of the experiment: Primary qHTS Assay for Inhibitors of Recombinant Selenoprotein Glutathione Peroxidase 1 (GPX1) (AID 1845191). Further: nearly all actives have a fitted effect of over 65% in size. Further: potency means the concentration at half of the fitted maximal effect. On activity, negative = inhibition: on the % scale 0 is the no-effect control and ±100 the full control effect. In outline: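 NADPH consumption tracked by fluorescence at 340/450 nm between t=0 and t=15 min, room temperature. Final mix: 10 nM GPX1, 100 nM glutathione reductase, 1 mM GSH, 0.5 mM NADPH, 0.5 mM cumene hydroperoxide, 0.01% BSA; 30 min compound–enzyme preincubation.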

The target of experiment [3] is Phospholipid hydroperoxide glutathione peroxidase GPX4 (Homo sapiens) (UniProt P36969). Nature of the experiment: Primary qHTS Assay for Inhibitors of Recombinant Selenoprotein Glutathione Peroxidase 4 (GPX4) (AID 1845192). Further: nearly all actives have a fitted effect of over 65% in size. Conditions: outcome: dose series up to 50 µM unless noted. An outline of the steps: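 NADPH consumption followed by fluorescence at 340/450 nm, t=0 and after 15 min at room temperature. Reaction started with cumene hydroperoxide (0.5 mM final) after 30 min compound–GPX4 preincubation; final 200 nM GPX4, 100 nM GR, 1 mM GSH, 0.5 mM NADPH.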
Sequence of Phospholipid hydroperoxide glutathione peroxidase GPX4 (Homo sapiens) (P36969 whole entry, looked up): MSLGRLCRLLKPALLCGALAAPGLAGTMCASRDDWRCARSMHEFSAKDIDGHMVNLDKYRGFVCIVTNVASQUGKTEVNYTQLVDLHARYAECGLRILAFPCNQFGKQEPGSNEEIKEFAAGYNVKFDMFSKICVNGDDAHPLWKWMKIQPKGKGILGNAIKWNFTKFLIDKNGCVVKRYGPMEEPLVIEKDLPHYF

Experiment [4] is described as follows: qHTS profiling for inhibitors of Plasmodium falciparum proliferation (AID 504749). Further: potency means the concentration at half of the fitted maximal effect.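 On activity, negative = inhibition: 0% = DMSO vehicle and full inhibition = artemisinin control.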 On all read-outs here: nearly all actives have a fitted effect of over 60% in size. Conditions: P. falciparum in erythrocytes, SYBR Green DNA, 72 h; for activity, negative = inhibition: at 28.7 µM (top of the series). In outline:
(§1)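 SYBR Green fluorescence of parasite DNA, read after lysis and overnight dark incubation, measured growth over 72 h in erythrocyte culture at 0.3% parasitemia and 2.5% hematocrit. Data normalised to DMSO and 0.29 uM artemisinin, with plate-drift correction.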

For experiment [5], the system named is 3D7. The experiment is described as above. Conditions: P. falciparum in erythrocytes, SYBR Green DNA, 72 h; series mostly up to 28.7 µM. In outline: as §1
Experiment [6] has as its system 7G8. Described as above. To be noted: P. falciparum in erythrocytes, SYBR Green DNA, 72 h; series mostly up to 28.7 µM. An outline of the steps: as §1
In experiment [7] the test system is AA1029. The description is as above. To be noted: P. falciparum in erythrocytes, SYBR Green DNA, 72 h; series mostly up to 28.7 µM. In outline: as §1
Experiment [8] relates to AS120. Described as above. To be noted: P. falciparum in erythrocytes, SYBR Green DNA, 72 h; series mostly up to 28.7 µM. In outline:
as §1

Experiment [9] relates to ATS189. Described as above. To be noted: P. falciparum in erythrocytes, SYBR Green DNA, 72 h; series mostly up to 28.7 µM. An outline of the steps:
as §1

Experiment [10] has as its system ATS95. The description is as above. To be noted: P. falciparum in erythrocytes, SYBR Green DNA, 72 h; series mostly up to 28.7 µM. An outline of the steps: as §1
Experiment [11] has as its system C2A. Described as above. To be noted: P. falciparum in erythrocytes, SYBR Green DNA, 72 h; series mostly up to 28.7 µM. An outline of the steps:
as §1

For experiment [12], the system named is CP185. The description is as above. To be noted: P. falciparum in erythrocytes, SYBR Green DNA, 72 h; series mostly up to 28.7 µM. An outline of the steps:
as §1

The test system of experiment [13] is CP191. Described as above. Conditions: P. falciparum in erythrocytes, SYBR Green DNA, 72 h; series mostly up to 28.7 µM. In outline:
as §1

The subject of experiment [14] is CP192. Described as above. To be noted: P. falciparum in erythrocytes, SYBR Green DNA, 72 h; series mostly up to 28.7 µM. An outline of the steps: as §1
The subject of experiment [15] is CP194. The description is as above. Conditions: P. falciparum in erythrocytes, SYBR Green DNA, 72 h; series mostly up to 28.7 µM. An outline of the steps:
as §1

The target of experiment [16] is Luciferin 4-monooxygenase (Photinus pyralis) (UniProt P08659). Nature of the experiment: Primary firefly luciferase (FLuc) qHTS assay for identification of artifact compounds. (AID 1845220).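 Further: plate controls were DMSO vehicle for no effect and no enzyme for full effect; nearly all actives have a fitted effect of over 60% in size.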 An outline of the steps: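 Cell-free, 1536-well qHTS. Buffer pH 7.6 with 0.01% Tween-20 and 0.05% BSA; 10 uM D-luciferin, 10 uM ATP; 10 nM P. pyralis luciferase; luminescence after 5 min.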

The nature of experiment [17]: Primary fluorescence-based thiol-reactive (MSTI) qHTS assay for identification of artifact compounds. (AID 1845221).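 Further: thiol-reactive compounds lower the probe fluorescence signal; nearly all actives have a fitted effect of over 65% in size.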 In outline:
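Curve-fitted percent inhibition (4-parameter Hill) derived from fluorescence, Ex 525/Em 598 nm, scaled with Acetyl-MSTI and MSTI; 1 h incubation at room temperature.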

Experiment [18] has as its system Nanoluciferase (engineered Oplophorus gracilirostris luciferase). Nature of the experiment: Primary Nanoluciferase (NLuc) qHTS assay for identification of artifact compounds. (AID 1845222).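 Further: 0% = DMSO and -100% = no enzyme.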 An outline of the steps:
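Compounds are pinned into diluted (1:55) conditioned medium of NLuc-expressing S16 cells and held 15 min at room temperature protected from light. Nano-Glo substrate follows, and luminescence is read 5 min later.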

A short description of experiment [19]: Primary redox qHTS assay for identification of artifact compounds. (AID 1845223).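 Further: 0% = DMSO and 100% = reference compound.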 An outline of the steps:
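Redox-cycling detection via DTT (250 uM final) oxidation coupled to Amplex Red (25 uM)/HRP (250 mU/mL) in HBSS. 15 min preincubation plus 30 min after DTT, room temperature. Ex/Em 525/598 nm; 4-parameter Hill fit against DMSO and 10 uM DA3003.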

A short description of experiment [20]: qHTS drug screen for cell cycle checkpoint inhibitors in PARPi-resistant BRCA-mutant ovarian cancer cell lines. (AID 1963452; calls by dose curve). To be noted: PEO1/OlaR viability, CellTiter-Glo luminescence, 96 h, stronger effect = lower value. An outline of the steps: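 PEO1, PEO4 and PEO1/OlaR ovarian cancer cells, 600 per well, exposed 96 h at 37C to a dilution series. Viability read by CellTiter-Glo luminescence, normalized to DMSO and empty wells; activity summarized as Z-AUC.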

Several values for one entry are separate records, joined by “and”; a condition that tells them apart may be missing. Identical values can stand only once. Results filed as inconclusive are left out. Activity calls are given as the source filed them. Unless noted, the call rests on the fitted dose curve; in most records, active means well fitted curve in the direction sought with a large enough effect; inconclusive means small, poorly fitted or top-dose-only effect, or another doubt; inactive means no such curve, though single readings can be large; an effect the other way counts as inactive or inconclusive.

Sequence of Glutathione peroxidase 1 (Homo sapiens) (P07203 whole entry, looked up): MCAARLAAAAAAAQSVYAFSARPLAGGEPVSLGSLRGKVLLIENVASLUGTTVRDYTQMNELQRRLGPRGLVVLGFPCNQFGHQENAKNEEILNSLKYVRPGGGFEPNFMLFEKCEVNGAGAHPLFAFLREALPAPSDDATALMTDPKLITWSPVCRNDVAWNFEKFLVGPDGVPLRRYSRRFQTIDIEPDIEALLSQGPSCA
Sequence of Metallo-beta-lactamase type 2 (Klebsiella pneumoniae) (C7C422 whole entry, looked up): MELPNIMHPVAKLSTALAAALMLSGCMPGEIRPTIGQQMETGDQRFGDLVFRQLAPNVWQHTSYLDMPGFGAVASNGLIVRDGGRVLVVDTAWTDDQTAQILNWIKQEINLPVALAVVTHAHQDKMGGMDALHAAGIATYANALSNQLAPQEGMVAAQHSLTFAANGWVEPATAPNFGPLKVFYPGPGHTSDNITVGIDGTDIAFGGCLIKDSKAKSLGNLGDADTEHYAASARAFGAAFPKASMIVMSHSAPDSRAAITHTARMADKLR

Consider `COC(=O)C1=C(C)NC(C)=C(C(=O)OC(C)(C)CN(C)CCC(c2ccccc2)c2ccccc2)C1c1cccc([N+](=O)[O-])c1` (configuration not stated), for which the Potency entry in experiment [1] and in experiment [2] was “inactive” each time. The result in experiment [3] was inactive. Also, the Potency was 2 µM (active) in experiment [4] (parasite line A); 2 µM (active) in experiment [4] (parasite line B); 2.51 µM (active) in experiment [5]; 2 µM (active) in experiment [6]; 2.51 µM (active) in experiment [7]; 2 µM (active) in experiment [8]. Further, the Potency in [9] was 2 µM (active); in experiment [10] it was 3.55 µM (active); in experiment [11] it was 4.47 µM (active); in experiment [12], 5.01 µM (active); in experiment [13] it was 3.16 µM (active); in experiment [14], 9.53 µM (active). For the same compound, in [15], the Potency is 3.79 µM (active).

Consider `Cc1ccc(Cl)c(Nc2ccccc2C(=O)O)c1Cl`, for which the Potency result in [1], in [2], in experiment [5], in experiment [6], in experiment [7] and in [8] was “inactive” in each case. Besides, the Potency result in experiment [9], in experiment [10], in [11], in experiment [12], in experiment [13] and in experiment [14] was “inactive” each time. Besides, the Potency result in [15] was “inactive”. Further, the outcome in [3] was inactive. For the same compound, the activity, negative = inhibition in experiment [4] (parasite line A) is -0.156% (inactive); in experiment [4] (parasite line B), -3.06% (inactive).

On to `CCCNC(C)C(=O)Nc1ccccc1C` (configuration not stated), for which the Potency entry in experiment [1] and in experiment [2] was “inactive” in each case.

Consider `C[C@]12C=CC(=O)C=C1CC[C@H]1[C@@H]3C[C@@H](O)[C@](O)(C(=O)CO)[C@@]3(C)C[C@H](O)[C@@]12F`, for which the Potency entry in experiment [1] and in experiment [2] was “inactive” in each case. For the same compound, the outcome in experiment [3] was inactive.

With `COC(=O)C1=C(C)NC(C)=C(C(=O)OCCN(C)Cc2ccccc2)C1c1cccc([N+](=O)[O-])c1` (configuration not stated), the Potency result in [1] and in [2] was “inactive” throughout. The result in experiment [3] was inactive.

As for `CO[C@@]1(NC(=O)CSCC#N)C(=O)N2C(C(=O)O)=C(CSc3nnnn3C)CS[C@@H]21`, in experiment [1], the Potency result was “inactive”. The Potency in experiment [2] was 4.04 µM (active) and 25.1 µM (active).

Turning to `CCCN1C[C@H](CSC)C[C@@H]2c3cccc4[nH]cc(c34)C[C@H]21`, the Potency result in [1], in experiment [2], in experiment [5], in [12] and in [14] was “inactive” each time. For the same compound, the result in [3], in experiment [16], in [17], in [18] and in experiment [19] was inactive. The Potency is 11.2 µM (active) in experiment [6], 12.6 µM (active) in experiment [8] and 7.94 µM (active) in experiment [10].

As to `Nc1c2c(nc3ccccc13)CCCC2O` (configuration not stated), the Potency result in experiment [1], in experiment [2], in experiment [5], in [6], in experiment [7] and in [8] was “inactive” each time. Besides, the Potency result in experiment [9], in experiment [10], in experiment [11], in [12], in experiment [13] and in experiment [14] was “inactive” in each case. Moreover, the Potency result in experiment [15] was “inactive”. Further, the outcome in experiment [3] was inactive. Moreover, the activity, negative = inhibition in experiment [4] (parasite line A) is -3.4% (inactive); in experiment [4] (parasite line B), 3.67% (inactive).

As to `CNCCCN1c2ccccc2CCc2ccccc21`, the Potency entry in experiment [1] and in experiment [2] was “inactive” throughout. Besides, in experiment [3], the outcome was inactive.

For `COc1ccc([C@@H]2Sc3ccccc3N(CCN(C)C)C(=O)[C@@H]2OC(C)=O)cc1`, the Potency result in experiment [1], in [2], in experiment [5], in experiment [7], in [8] and in experiment [9] was “inactive” each time. Further, the Potency entry in experiment [10], in [11], in [12], in experiment [13], in [14] and in [15] was “inactive” in each case. Further, in [3], the result was inactive. Further, the Z-AUC in experiment [20] was 1.43 (inactive); in experiment [20] (measured here: PEO1 parental Z-AUC), 0.963; in experiment [20] (measured here: PEO4 Z-AUC), 0.74. In addition, the activity, negative = inhibition in experiment [4] (parasite line A) is 3.17% (inactive); in [4] (parasite line B) it was 7.3% (inactive).

With `C(=C\c1ccccc1)/CN1CCN(C(c2ccccc2)c2ccccc2)CC1`, the Potency entry in [1] and in experiment [2] was “inactive” each time.

Take `COCCc1ccc(OCC(O)CNC(C)C)cc1` (configuration not stated): the Potency entry in experiment [1] and in experiment [2] was “inactive” each time.

Regarding `O=C(O)CN(CCN(CC(=O)O)CC(=O)O)CCN(CC(=O)O)CC(=O)O`, the Potency in [1] was 2.82 µM (active). The Potency result in experiment [2], in [5], in experiment [6], in experiment [7], in experiment [8] and in experiment [9] was “inactive” in each case. For the same compound, the Potency result in experiment [10], in experiment [11], in experiment [12], in [13], in [14] and in [15] was “inactive” in each case. For the same compound, in experiment [3], the outcome was inactive. The figures for the activity, negative = inhibition in experiment [4] (parasite line A) and in [4] (parasite line B) were 7.8% (inactive) and -1.15% (inactive), respectively.
